Bioassay records: PubChem, National Center for Advancing Translational Sciences (NCATS)
PI5P4K alpha inh = inhibitors of human PI5P4K alpha | PI5P4Kalpha enzyme, ADP-Glo luminescence, 60 min; active compounds read low | AID 652105 | max response, % | 330,000 tested, 1.2% active | P48426; active = max response of -50% or lower; inconclusive = between -30% and -50%; inactive = -30% or higher; also: value at the top dose of about 77 µM
Target sequence (P48426 whole entry, looked up): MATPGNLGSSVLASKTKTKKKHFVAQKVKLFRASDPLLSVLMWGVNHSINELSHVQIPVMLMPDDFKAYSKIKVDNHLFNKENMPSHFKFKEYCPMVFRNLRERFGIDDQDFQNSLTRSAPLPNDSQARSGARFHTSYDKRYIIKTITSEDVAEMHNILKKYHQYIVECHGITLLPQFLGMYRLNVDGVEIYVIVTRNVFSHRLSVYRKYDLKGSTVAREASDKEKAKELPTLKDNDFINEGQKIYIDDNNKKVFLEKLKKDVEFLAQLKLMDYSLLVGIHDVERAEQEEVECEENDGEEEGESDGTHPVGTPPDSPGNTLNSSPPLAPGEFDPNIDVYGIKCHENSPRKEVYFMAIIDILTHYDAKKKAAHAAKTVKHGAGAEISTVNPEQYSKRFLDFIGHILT
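Luminescence from ADP-Glo served as readout of PI5P4Kalpha activity in a qHTS format. Reaction: enzyme, substrate, compound, ATP at 5 microM final, 60 min at RT.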
Six1-Eya2 blk = inhibitors of human Six1/Eya2 interaction; AlphaScreen GST-Six1/His-Eya2 binding, biochemical; active compounds read low; AID 651725; 360,000 tested, 0.56% active; activity change, % (test concentration not listed)
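AlphaScreen with GST-Six1 and His-Eya2 (5X mix: 250 nM and 500 nM), glutathione donor and nickel acceptor beads; buffer 50 mM Tris pH 8.0, 300 mM NaCl, 1 mM TCEP; 1 h at 37 C in the dark.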
Akt phos inh = blocks phosphorylation of Akt. activity change, % for hits at 50 µM. 360,000 tested, 0.32% active. Neuro2A IGF-stimulated pAkt S473 HTRF, 20 min; active compounds read low; in the data active = activity change below about -80%; inconclusive = mostly about -51% to -80%
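Neuro2A cells (4,500/well, DMEM with 0.5% FBS) were treated with compound at a single 50 µM final concentration, stimulated with 6 nM IGF for 20 min at 37 °C, and lysed. Phospho-Akt Ser473 was read by HTRF as 665/615 ratio ×10^4.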
CtBP-E1A inh = CtBP/E1A binding inhibition. AlphaScreen GST-E1A/His-CtBP binding, 1536-well; active compounds read low. activity change, % (no concentration beside the values). 340,000 tested, 0.49% active. AID 651724
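Steps: dispense buffer (Tris pH 8.0, NaCl 300 mM, TCEP 1 mM, BSA, Tween 20); add 5X protein mix (GST-E1A, His-CtBP, 125 nM each); pin 23 nL compound; 2 h at 37 °C, dark; add 5X beads (50 ug/mL); 1 h; read.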
PI4K2A block = blocks human PI4K2A kinase activity; Q9BTU6; purified PI4K2A, ADP-Glo luminescence, 1 h; active compounds read low; activity change, negative = inhibition, % at 76.9 µM; 420,000 tested, 0.13% active; in the data active = activity change below about -50%; inconclusive = mostly about -30% to -49%;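 also: -100% = wells without enzyme as full effect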
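In this quantitative HTS, ADP production by PI4K2A was quantified luminescently after 1 h at ambient temperature; 100 microM adenosine served as plate-quality control.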
Numbers without * were called inactive; i = inactive; u = inconclusive; x = not tested or not shown. Only some compounds are listed: those with a hit (about 1.8% of all), similar ones and a draw of the others. Rule as the data show it, unless noted: active = activity change below about -65%; inconclusive = mostly about -30% to -63%; inactive = weaker than that. Unless noted, % is scaled to controls: 0 for no effect and ±100 for the full control effect.

SMILES | PI5P4K alpha inh | Six1-Eya2 blk | Akt phos inh | CtBP-E1A inh | PI4K2A block
CCOC(=O)Cc1[nH]nc2c1C(C1C=CCCC1)C(C#N)=C(N)O2 (configuration not stated) | -51.3* | -8.8 | i | -0.7 | 4.6
Cc1c(CCC(=O)N[C@@H](C)C(=O)O)c(=O)oc2cc3occ(-c4ccccc4)c3cc12 | 4.8 | u | i | -76.6* | -2.9
CCc1ccc(OCC2c3cc(OC)c(OC)cc3CCN2C(=O)COc2ccccc2)cc1 (configuration not stated) | x | x | x | x | 3.1
COc1cccc(/C=N/NC(=O)CSCC(=O)Nc2ccccc2)c1O | x | -69.8* | i | -85.2* | -5.0
CCOCC(=O)Nc1nnc(SCCOC)s1 | 7.6 | -1.3 | -85.5%* | 8.8 | -0.6
O=C(Oc1ccc(Cl)c2cccnc12)N1CCCCC1 | x | -0.7 | i | 1.8 | -1.2
O=C(Cc1c(F)cccc1Cl)NNC(=O)c1ccc(Br)s1 | -1.6 | 4.6 | i | 12.7 | -2.6
COc1ccccc1NC(=O)CSc1nnc(-c2ccoc2C)o1 | 8.0 | -0.7 | i | x | -3.9
CC1(C)Cc2[nH]c(=S)c(C#N)cc2CO1 | -87.7* | -1.5 | i | -3.3 | -2.9
COCCCNc1nc(=S)[nH]c2cc(OC)c(OC)cc12 | -9.5 | -90.2* | i | -95.0* | 0.0
COc1ccccc1OCCCn1c(=O)sc2ccccc21 | x | -0.8 | i | 18.2 | -3.2
CCc1nc(SCC(=O)NCCc2ccccc2)c2oc3ccccc3c2n1 | 0.4 | 6.6 | -102.7%* | 0.5 | -0.8
Oc1ccc(/C=N/n2c(-c3ccccc3)n[nH]c2=S)cc1Br | -52.6* | -4.2 | i | x | 2.2
COc1cccc(C2CC(C(F)(F)F)n3ncc(C(=O)Nc4c(C)n(C)n(-c5ccccc5)c4=O)c3N2)c1 (configuration not stated) | -0.4 | -6.1 | i | -5.3 | 0.4
CCCCCCCCN1C(=O)[C@H](CC(=O)NCc2cccs2)C[C@@]2(C(=O)OC)CC(C)(C)CC=C12 | 2.0 | -6.8 | i | -1.1 | -9.2
CN1CCN(Cc2cc(=O)oc3ccc(Cl)cc23)CC1 | -3.9 | 1.0 | -103.7%* | 4.1 | -5.2
O=C(/C=C/c1ccco1)Nc1nc(-c2ccccn2)cs1 | -93.5* | -73.9* | i | x | u
Oc1ccc(Cl)c2cccnc12 | -2.4 | -91.5* | i | -94.9* | -15.9
Cc1[nH]c2ccccc2c1/C=N/Nc1ccccc1[N+](=O)[O-] | 2.1 | -68.8* | i | u | -11.0
O=C(NCCC1=CCCCC1)C1CCN(S(=O)(=O)N2CCOCC2)CC1 | x | 0.0 | i | 48.0 | -1.6
O=C(COc1ccccc1[N+](=O)[O-])NCC1(N2CCOCC2)CCCCC1 | 1.3 | 4.6 | i | -0.2 | 0.9
COc1ccc(CNC(=O)CSc2nnc(-c3ccc(NC(C)=O)cc3)n2C)cc1 | x | -0.8 | x | 3.2 | -0.2
O=C(O)Cc1ccccc1C(=O)O | x | 5.6 | i | 3.4 | -0.3
COc1ccc(NC(=O)c2cc3c(CO)cnc(C)c3oc2=Nc2cccc(C)c2)c(OC)c1 | 2.3 | -8.7 | i | -2.0 | 5.8
Cc1ccc(C(=O)N/N=C/c2cccc(OC(=O)/C=C/c3ccco3)c2)cn1 | u | -10.2 | i | x | 2.6
SMILES | PI5P4K alpha inh | Six1-Eya2 blk | Akt phos inh | CtBP-E1A inh | PI4K2A block
N#Cc1cc2c([nH]c1=S)CCCC2 | -72.6* | 2.1 | i | 2.4 | -3.4
Cc1nc2c(Cl)cccc2c2c1CC(CBr)O2 (configuration not stated) | 2.6 | 22.3 | i | 9.0 | -2.1
O=C(O)CSc1ncnc2scc(-c3ccc(Br)cc3)c12 | -66.5* | -3.2 | i | -3.0 | 5.7
CCC(/C=C1\Sc2ccc(OC)cc2N1CCO)=C\c1sc2ccc(OC)cc2[n+]1CCO | -78.2* | u | i | u | -29.3
CCCOc1cccc(C(=O)Nc2ccc(CN3CCOCC3)cc2)c1 | 3.5 | -9.4 | i | 10.5 | -3.3
CC(C)(C)[C@@H]1C=C(C(=O)N2CCOCC2)O[C@H](OCc2ccc(CO)cc2)C1 | 0.5 | -15.3 | i | 2.2 | 4.9
CCN(CC)S(=O)(=O)c1cccc(C(=O)N/N=C/c2ccccn2)c1 | 1.8 | -72.6* | i | -23.5 | 0.5
COc1ccc(-c2nn3c(-c4ccccn4)nnc3s2)cc1OC | x | -80.6* | i | -89.5* | -7.0
Cn1cnnc1SCC(=O)Nc1ccc(S(=O)(=O)N2CCCC2)cc1 | x | 3.7 | i | 4.2 | -3.6
COc1ccc(N=Cc2oc3ccc4ccccc4c3c2O)cc1 | 0.8 | 4.8 | i | 3.7 | -0.5
Cc1nccn1CCCNCc1c(C(=O)N2CCCCCCC2)nc2ccc(Cl)cn12 | 7.9 | 0.2 | i | 18.4 | -3.0
O=C1CC(=O)N(CCc2ccccc2)C(=O)N1CCc1ccccc1 | u | -0.8 | i | 2.1 | -65.0*
COc1cc([C@@H]2Oc3cc(C4Oc5cc(O)cc(O)c5C(=O)[C@H]4O)ccc3O[C@H]2CO)ccc1O (some centres not stated) | -52.1* | -1.2 | i | -12.6 | -3.6
Cc1ccc(/C=C/C(=O)NCC2COc3ccccc3O2)o1 (configuration not stated) | -69.9* | -3.2 | i | 0.7 | 3.2
Oc1ccc(Cl)cc1N=Nc1ccccc1 | 16.3 | -16.9 | i | x | -0.9
Cc1cc(SCc2ccc([N+](=O)[O-])cc2)nc(=O)[nH]1 | -58.9* | -16.0 | x | x | -2.9
Cc1ccc(CSc2nc3c(cc2C#N)CCC3)cc1 | 11.9 | 5.4 | -84.7%* | 8.0 | 0.2
COc1ccc(NS(=O)(=O)c2cc([N+](=O)[O-])ccc2N/N=C/c2c(C)[nH]c3ccccc23)cc1 | -8.3 | -1.1 | i | -5.2 | -4.3
Cc1ccccc1Cn1c(COc2ccc(Cl)cc2)nc2ccccc21 | x | x | x | x | 1.6
Oc1c(Cl)cc(Cl)c2cccnc12 | -18.6 | -90.4* | i | -90.3* | -7.1
C=C(C)COc1ccc(-c2nc(N)nc(C)c2-c2ccc(OC)cc2)c(O)c1 | -23.7 | u | i | -5.8 | 1.4
Cc1nnc(SCC(=O)Nc2sc3c(c2C#N)CCCC3)[nH]c1=O | -52.2* | -13.1 | i | -7.0 | -11.5
COc1ccc(CCNS(=O)(=O)c2cccc(S(=O)(=O)N3CCCC3)c2)cc1OC | 7.0 | 3.8 | i | -3.9 | -5.8
N#Cc1ccc(Cn2ccnc2C(=O)Nc2ccccc2)cc1 | -3.5 | -0.2 | i | 4.8 | 0.8
O=C(CCN1C(=O)/C(=C/c2cccs2)SC1=S)Nc1ccc(O)cc1 | -6.0 | -1.1 | i | -3.4 | -3.2
CC(C)CC(N)c1csc(Nc2ccccn2)n1 (configuration not stated) | -1.0 | -83.3* | i | -89.2* | 1.7
COc1ccccc1NC(=O)CSc1nc2n[nH]c(C)c2c(=N)n1-c1ccccc1Cl | x | u | i | -68.6* | -7.7
